Results: PubChem BioAssay (Tox21)
Several values for one entry are separate records, joined by “and”; a condition that tells them apart may be missing. Equal entries are not always repeated. Results filed as inconclusive are left out. Entries that show only a call come without a potency. The source holds several records for some structures; these can differ, active in one and inactive in another. Activity calls are given as the source filed them. Unless noted, calls come from the whole dose curve; as a rule, active = well fitted curve in the direction sought with a large enough effect in the repeat runs; inconclusive = weak or mixed curves; inactive = no such curve, though single readings can be large; an effect the other way counts as inactive or inconclusive.

Assays:
[1] = qHTS assay for small molecules that induce genotoxicity in human embryonic kidney cells expressing luciferase-tagged ATAD5 (AID 651632); note: nearly all actives have a fitted effect of over 15% in size
Method in brief: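 Cells were seeded at 2,000 per well, dosed with compound, and incubated 16 hr at 37C in 5% CO2. Luciferase activity was then quantified after a 30 min room-temperature incubation with Amplite.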

[2] = qHTS assay for small molecule agonists of the p53 signaling pathway - cell viability (AID 651633; calls by dose curve;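 note: p53RE-bla HCT reporter cells with a stable beta-lactamase p53 reporter; series mostly up to about 83 µM; nearly all actives have a fitted effect of over 30% in size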)
Method in brief: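 p53RE-bla cells, seeded at 4,000 per well and rested 5 h at 37 C/5% CO2, received compounds in DMSO for 16 h at 37 C. CellTiter-Glo was then added, and luminescence was read after 30 min at room temperature to gauge cytotoxicity.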

[3] = qHTS assay for small molecule disruptors of the mitochondrial membrane potential - cell viability (AID 720634; calls by dose curve; note: nearly all actives have a fitted effect of over 20% in size; note: potency is the fitted concentration of half-maximal effect)
Method in brief: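 Cytotoxicity was measured by ATP quantitation in HepG2 wells that had first been treated with compound for 1 hr and stained with m-MPI dye; CellTiter-Glo incubation was 30 min at room temperature.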

[4] = qHTS assay for small molecule disruptors of the mitochondrial membrane potential (AID 720635); note: potency is the fitted concentration of half-maximal effect
Method in brief: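 HepG2 cells (2,000/well) attached overnight at 37C, then took compound for 1 hr at 37C, 5% CO2. Mito-MPS dye was added for 30 min; fluorescence was read at 490/535 nm (monomers) and 540/590 nm (aggregates).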

[5] = qHTS assay to test for compound auto fluorescence at 590 nm (red) in HepG2 cells (AID 720674)
Method in brief: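 Compound auto-fluorescence is scored relative to Rose Bengal sodium, measured at 540/590 nm in live HepG2 cultures after 1 hr compound contact (37 C, 5% CO2).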

[6] = qHTS assay to test for compound auto fluorescence at 535 nm (green) in HepG2 cells (AID 720675)
[7] = qHTS assay to test for compound auto fluorescence at 460 nm (blue) in HEK293 cells (AID 720678)
Method in brief: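 Measured: blue fluorescence (Ex 405/Em 460 nm) of compound-treated HEK293 cells, incubated overnight at 37C with 5% CO2 and scaled to triamterene equivalents.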

[8] = qHTS assay to test for compound auto fluorescence at 590 nm (red) in HEK293 cells (AID 720679)
Method in brief: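 Using HEK293 cells at 2,000 per well, the screen added 23 nL of each compound after cell attachment and incubated overnight (37C, 5% CO2). The plate reader then captured red-label fluorescence, Ex/Em 540/590nm.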

[9] = qHTS assay to test for compound auto fluorescence at 535 nm (green) in HEK293 cells (AID 720680)
[10] = qHTS assay to test for compound auto fluorescence at 460 nm (blue) in HEK293 cell free culture (AID 720681)
Method in brief: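 Test compounds were pinned into cell-free culture medium (DMEM with 10% FBS) and fluorescence was read directly at Ex/Em 405/460 nm. Signals were expressed as fluorescence equivalents of triamterene, with DMSO vehicle as control.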

[11] = qHTS assay to test for compound auto fluorescence at 535 nm (green) in HEK293 cell free culture (AID 720682)
Method in brief: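 Compounds were pin-transferred into cell-free DMEM with 10% FBS, and green fluorescence was read at excitation 485 nm and emission 535 nm. Intensities were expressed as fluorescein-equivalent values.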

[12] = qHTS assay to test for compound auto fluorescence at 590 nm (red) in HEK293 cell free culture (AID 720683)
Method in brief: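 Tox21 10K library compounds were pinned into cell-free DMEM with 10% FBS and fluorescence was read at excitation 540 nm. Activity is expressed as Rose Bengal sodium equivalency.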

[13] = qHTS assay to test for compound auto fluorescence at 460 nm (blue) in HepG2 cell free culture (AID 720685)
Method in brief: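 Cell-free plates of MEM plus 10% FBS received 23 nL compound or DMSO vehicle; blue-channel (405/460 nm) intensity scored against triamterene as reference fluorophore.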

[14] = qHTS assay to test for compound auto fluorescence at 535 nm (green) in HepG2 cell free culture (AID 720686)
[15] = qHTS assay to test for compound auto fluorescence at 460 nm (blue) in HepG2 cells (AID 720687)
Method in brief: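 Cells (2,000/well in MEM with 10% FBS) attached overnight at 37 C, then were exposed to compound or DMSO for 1 hr at 37 C, 5% CO2. Fluorescence read at Ex/Em 405/460 nm, expressed as triamterene-equivalent signal.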

[16] = biological target: Glucocorticoid receptor (Homo sapiens) (UniProt P04150); test: qHTS assay to identify small molecule agonists of the glucocorticoid receptor (GR) signaling pathway (AID 720691; active = well fitted activation curve with a large enough effect in the signal ratio in the repeat runs, not every such curve was filed as active; the % refers to the signal ratio)
Chain of Glucocorticoid receptor (Homo sapiens) (P04150 whole entry, looked up): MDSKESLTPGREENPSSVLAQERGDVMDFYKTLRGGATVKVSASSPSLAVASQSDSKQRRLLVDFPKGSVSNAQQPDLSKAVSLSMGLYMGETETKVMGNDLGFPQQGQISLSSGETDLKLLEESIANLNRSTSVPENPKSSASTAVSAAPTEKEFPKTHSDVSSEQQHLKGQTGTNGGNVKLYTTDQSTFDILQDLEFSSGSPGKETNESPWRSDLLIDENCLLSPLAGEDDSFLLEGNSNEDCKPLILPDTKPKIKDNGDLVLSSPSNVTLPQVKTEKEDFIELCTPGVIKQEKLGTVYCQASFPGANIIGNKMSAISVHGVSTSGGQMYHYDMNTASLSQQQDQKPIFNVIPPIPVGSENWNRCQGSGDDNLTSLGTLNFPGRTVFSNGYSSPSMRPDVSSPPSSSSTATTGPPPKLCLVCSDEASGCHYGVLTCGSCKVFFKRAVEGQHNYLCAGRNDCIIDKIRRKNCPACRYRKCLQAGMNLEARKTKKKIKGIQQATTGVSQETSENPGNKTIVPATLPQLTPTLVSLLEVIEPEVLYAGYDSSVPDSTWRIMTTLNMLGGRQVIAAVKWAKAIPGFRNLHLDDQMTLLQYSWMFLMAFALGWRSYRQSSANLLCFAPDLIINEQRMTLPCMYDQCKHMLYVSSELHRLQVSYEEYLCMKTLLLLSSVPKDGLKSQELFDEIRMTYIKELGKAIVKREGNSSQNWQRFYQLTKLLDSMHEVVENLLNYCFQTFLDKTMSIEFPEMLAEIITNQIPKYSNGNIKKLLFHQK
Method in brief: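 Steps: seed GR-bla HeLa cells, incubate 4 h at 37 C/5% CO2; pin-transfer DMSO-dissolved compounds; incubate 18 h at 37 C; add LiveBLAzer B/G FRET substrate; after 2 h at room temperature, measure fluorescence.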

[17] = biological target: Glucocorticoid receptor (Homo sapiens) (UniProt P04150); test: qHTS assay to identify small molecule antagonists of the glucocorticoid receptor (GR) signaling pathway (AID 720692; active = well fitted inhibition curve with a large enough effect in the signal ratio in the repeat runs, not every such curve was filed as active; the % refers to the signal ratio; note: potency is the fitted concentration of half-maximal effect)
Method in brief: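 Antagonism was scored as loss of dexamethasone-driven (5 nM final) reporter signal in HeLa cells bearing a glucocorticoid response element–beta-lactamase construct, after 18 h compound exposure at 37 C and 2 h FRET substrate loading.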

[18] = qHTS assay for small molecules that induce genotoxicity in human embryonic kidney cells expressing luciferase-tagged ATAD5 - cell viability (AID 651634; calls by dose curve; note: nearly all actives have a fitted effect of over 25% in size)
Method in brief: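 Cells (HEK293T, luciferase-tagged ATAD5) are seeded at 2,000 per well, dosed with compound or DMSO vehicle, and incubated 15.5 hr at 37C and 5% CO2. CellTiter-Fluor is added for 30 min before fluorescence is measured.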

[19] = qHTS assay to test for compound auto fluorescence at 590 nm (red) in HepG2 cell free culture (AID 720684)
Method in brief: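 Readout: intrinsic compound fluorescence at 590 nm emission after 540 nm excitation, scaled to Rose Bengal sodium. Matrix was cell-free MEM with 10% FBS; DMSO vehicle wells served as control.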

Row | Compound | Potency [1] | outcome [2] | Potency [3] | Potency [4] | outcome [5] | outcome [6] | outcome [7] | outcome [8] | outcome [9] | outcome [10] | outcome [11] | outcome [12] | outcome [13] | outcome [14] | outcome [15] | Potency [16] | Potency [17] | Potency [18] | outcome [19]
1 | COC(=O)C1=C(C)NC(C)=C(C(=O)OC)C1c1ccccc1[N+](=O)[O-] | inactive | inactive | inactive | inactive and 61.2 µM (active) | inactive | inactive | inactive | inactive | inactive | inactive | inactive | inactive | inactive | inactive | inactive | inactive | 10.7 µM (active) and 27.6 µM (active) |  | 
2 | CC(C)NC(=O)NC(C)C | inactive | inactive | inactive |  | inactive | inactive | inactive | inactive | inactive | inactive | inactive | inactive | inactive | inactive | inactive | inactive |  | inactive | inactive
3 | CC(=O)N(CC(O)CO)c1c(I)c(C(=O)NCCO)c(I)c(C(=O)NCC(O)CO)c1I (configuration not stated) | inactive |  | inactive | inactive | inactive | inactive | inactive | inactive | inactive |  | inactive | inactive | inactive | inactive | inactive |  |  | inactive | 
4 | CCCCOCCOCCOCc1cc2c(cc1CCC)OCO2 |  |  | inactive and 17.4 µM (active) | 55.1 µM (active) | inactive | inactive | inactive | inactive | inactive | inactive | inactive | inactive |  | inactive | inactive |  |  | inactive | inactive
5 | CCOC(=O)Nc1ccc(NCc2ccc(F)cc2)nc1N | inactive | inactive | inactive | inactive | inactive | inactive |  | inactive | inactive |  |  | inactive |  | inactive |  | inactive | inactive | inactive | 
6 | CC(=O)CC(C)C | inactive |  | inactive | inactive | inactive | inactive | inactive | inactive | inactive | inactive | inactive | inactive | inactive | inactive | inactive | inactive | inactive | inactive | inactive
7 | CC(=O)OC/C=C(\C)CC/C=C(\C)CCC=C(C)C | inactive |  | inactive | inactive | inactive | inactive | inactive | inactive | inactive | inactive |  | inactive | inactive | inactive | inactive |  |  | inactive | inactive
8 | C=C(C)CS(=O)(=O)O | inactive |  | inactive |  | inactive | inactive | inactive | inactive | inactive | inactive | inactive | inactive | inactive | inactive | inactive | inactive | inactive | inactive | inactive
9 | CC(=O)OCC(CCn1cnc2cnc(N)nc21)COC(C)=O | inactive |  | inactive | inactive | inactive | inactive | inactive | inactive | inactive | inactive | inactive | inactive | inactive | inactive | inactive | inactive | inactive | inactive | inactive
10 | CC(=O)OCC(=O)[C@@]1(O)CC[C@H]2[C@@H]3CCC4=CC(=O)CC[C@]4(C)[C@H]3C(=O)C[C@@]21C | inactive |  | inactive |  | inactive | inactive | inactive | inactive | inactive | inactive |  | inactive |  | inactive | inactive |  |  | inactive | inactive
11 | CCOc1ccc(C(=O)OCCN(CC)CC)cc1 | inactive | inactive | inactive |  | inactive | inactive | inactive | inactive | inactive | inactive | inactive | inactive | inactive | inactive | inactive |  |  | inactive | inactive
12 | Cc1ccc(C#N)cc1 | inactive | inactive | inactive |  | inactive | inactive | inactive | inactive | inactive | inactive | inactive | inactive | inactive | inactive | inactive | inactive | inactive | inactive | inactive
13 | CCO[Si](CCC1CCC2OC2C1)(OCC)OCC (configuration not stated) | inactive | inactive | inactive | inactive | inactive | inactive | inactive | inactive | inactive |  | inactive | inactive | inactive | inactive | inactive | inactive | inactive | inactive | inactive
14 | CCc1ccc(O)c(OC)c1 | inactive | inactive | inactive |  | inactive | inactive | inactive | inactive | inactive | inactive | inactive | inactive | inactive | inactive | inactive |  | inactive | inactive | inactive
15 | CC/C=C\CC/C=C/CO | inactive | inactive | inactive |  | inactive | inactive | inactive | inactive | inactive | inactive | inactive | inactive | inactive | inactive | inactive |  | inactive | inactive | inactive
16 | CO[C@]12C[C@@H](COC(=O)c3cncc(Br)c3)CN(C)[C@@H]1Cc1cn(C)c3cccc2c13 | inactive |  | inactive | inactive | inactive | inactive | inactive | inactive | inactive | inactive | inactive | inactive | inactive | inactive | inactive | inactive | inactive |  | 
17 | O=C1CCCN1C1CCCCC1 | inactive |  | inactive |  | inactive | inactive | inactive | inactive | inactive | inactive | inactive | inactive | inactive | inactive | inactive |  |  | inactive | inactive
18 | O=C(O)CN(CCOCCOCCN(CC(=O)O)CC(=O)O)CC(=O)O | inactive | inactive | inactive |  | inactive | inactive | inactive | inactive | inactive | inactive | inactive | inactive | inactive | inactive | inactive | inactive | inactive | inactive | inactive
19 | NCCCNCCSP(=O)(O)O | inactive |  | inactive | inactive | inactive | inactive | inactive | inactive | inactive | inactive | inactive | inactive |  | inactive | inactive |  |  | inactive | inactive
20 | CCC=O | inactive | inactive | inactive |  | inactive | inactive | inactive | inactive | inactive | inactive |  | inactive | inactive | inactive | inactive |  |  | inactive | inactive
21 | C=C1CC[C@H]2C[C@@H]1C2(C)C | inactive | inactive |  |  | inactive | inactive | inactive | inactive | inactive | inactive | inactive | inactive | inactive | inactive | inactive |  |  | inactive | inactive
22 | CN(C)CCCN1c2ccccc2CCc2ccc(Cl)cc21 |  |  | inactive |  | inactive | inactive | inactive | inactive | inactive | inactive |  | inactive | inactive | inactive | inactive |  |  | inactive | inactive
23 | Cc1[nH]c(=O)c(C#N)cc1-c1ccc2nccn2c1 | inactive | inactive | inactive |  | inactive | inactive | inactive | inactive | inactive |  |  | inactive | inactive | inactive | inactive | inactive | inactive | inactive | inactive
24 | NCCc1cnc[nH]1 |  |  | inactive |  | inactive | inactive | inactive | inactive | inactive |  | inactive | inactive | inactive | inactive | inactive |  |  | inactive | 
